PubChem BioAssay AID1732 (National Center for Advancing Translational Sciences (NCATS), 2009)
The other results are listed elsewhere or left out. Records with an inconclusive call do not appear. Activity calls are given as the source filed them. Calls follow the shape of the dose curve; as a rule, active = well fitted inhibition curve with a large enough effect; inconclusive = small, poorly fitted or top-dose-only effect, or effect the other way, or another doubt; inactive = no such curve, though single readings can be large or run the other way.

Molecular target: Dual specificity mitogen-activated protein kinase kinase 1 (Homo sapiens) (UniProt Q02750)
Sequence (Q02750 whole entry, looked up): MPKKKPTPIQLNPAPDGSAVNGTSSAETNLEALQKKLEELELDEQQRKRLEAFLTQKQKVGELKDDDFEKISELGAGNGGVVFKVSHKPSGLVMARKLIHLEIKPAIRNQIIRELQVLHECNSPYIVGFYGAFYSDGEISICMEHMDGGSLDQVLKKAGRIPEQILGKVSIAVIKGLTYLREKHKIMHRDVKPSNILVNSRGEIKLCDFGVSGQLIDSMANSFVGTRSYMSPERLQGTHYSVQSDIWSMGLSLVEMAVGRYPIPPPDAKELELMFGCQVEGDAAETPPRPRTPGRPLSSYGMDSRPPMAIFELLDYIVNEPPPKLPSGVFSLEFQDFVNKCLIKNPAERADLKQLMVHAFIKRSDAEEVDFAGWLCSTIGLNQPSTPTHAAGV
Test: Assay for Inhibitors of the ERK Signaling Pathway using a Homogeneous Screening Assay: MEK Inhibition
Conditions: series mostly up to 76.9 µM
Source text: qHTS Assay for Inhibitors of the ERK Signaling Pathway using a Homogeneous Screening Assay
NIH Chemical Genomics Center [NCGC]
NIH Molecular Libraries Screening Centers Network [MLSCN]
Assay Submitter (PI): Dr. Wei Zheng, NCGC/NIH
The Ras/extracellular-signal-regulated kinase (ERK) mitogen activated protein (MAP) kinase signaling pathway (ERK1/2 cascade) plays is a key role in transmitting signals from the cell surface to the nucleus (Nishida and Gotoh 1993; Chang and Karin, 2001). The cascade is initiated by the small G-protein Ras, which recruits Raf […], where activation occurs. Alternatively, this pathway can be activated by elevating intracellular cAMP.
Activation of the ERK pathway is essential in increased cell division and cell survival. Sustained and constitutive activation of the ERK pathway, however, has been linked to uncontrolled cell proliferation, increased cell survival, and tumor progression. Thus, the ERK has been as an attractive target for cancer chemotherapy in the past few years (Sebolt-Leopold and Herrera, 2004). Given its physiological and pathological importance, assessment of ERK phosphorylation has been broadly performed in both basic research and drug discovery. Most assays for the measurement of ERK phosphorylation use the antibody-based detection methods, such as western blot and ELISA. These assays require multiple reagent additions with cell wash steps and are not suitable for high-throughput screening.
The current cell-based ERK phosphorylation assay was performed using AlphaScreen platform. AlphaScreen is a two bead-based proximity-dependent chemical energy transfer luminescent assay platform. The assay reagents (ERK SureFire(TM) kit) were supplied from TGR BioSciences (Australia). […]
The HTRF kinase assay (components supplied as kit by Cisbio) was chosen for the EGFR and EGFR mutant enzyme assays that applied the time resolved fluorescence resonance energy transfer (TR-FRET) principle. […]

outcome, inactive:
CN(C)c1cc2c(Nc3ccc4c(cnn4Cc4ccccc4)c3)ncnc2cn1
O=[N+]([O-])c1ccccc1N/N=C1\CCc2ccccc21
CCCNc1ncnc2sc(C)c(C)c12
